We go through ten molecules from PubChem BioAssay AID1346428 (National Center for Advancing Translational Sciences (NCATS), 2018).

Out of some 48,000 compounds screened, about 1,200 (2.5%) were called active. Roughly 2% stayed inconclusive and do not appear here. This is one part of a sample in which actives are shown more often than they occur. Values without a mark were called inactive.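 Rule for the calls: active = activation of at least 60% and not above a set upper limit (about 1 call in 100 departs from these limits); inconclusive = activation of 40% to 60%, or above that upper limit; inactive = activation under 40%.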

The test deals with Probable G-protein coupled receptor 32 (Homo sapiens) (UniProt O75388). Kind of test: qHTS for Agonists of Human Resolvin D1 Receptor DRV1. The following applies: CHO-K1 GPR32 beta-arrestin PathHunter luminescence, 90 min; at 76.9 µM; stronger effect = higher value; zero percent set by DMSO-only wells. The text has this: Endogenous resolution of inflammation is known to be transduced through various GPCRs and their natural mediators of lipid nature. Resolvin D1 (RvD1) is one of the active players in resolution of acute inflammation through regulation of anti-inflammatory pathways; it is known to enhance phagocytosis of human macrophages, limits neutrophils infiltration, etc. […] The search for GPR32-activating small molecules with anti-inflammatory effects similar to its natural omega-3 derivative ligand in order to use them as research tools for further studies of inflammation and its resolution was the goal of this screening project. For primary screening assay, we used CHO-K1 GPR32 beta-arrestin cell line (DiscoveRx, #93-0321C2A) and the PathHunter(R) beta-Arrestin Assay (DiscoveRx) which measures recruitment of beta-arrestin to the GPR32 and generates chemiluminescent signal. These engineered cells stably transfected with GPR32 co-express GPR32-fused small 42-amino acid fragment of beta-Gal called ProLinktrade mark, and […] -tagged beta-Arrestin fusion protein. When GPR32 is activated by a ligand, it stimulates binding of beta -Arrestin to ProLink-tagged GPR32, and two parts of beta-Gal complement forming a functional enzyme. Upon substrate (PathHunter(R) Detection reagent) addition, beta-Gal hydrolyzes it and generates a chemiluminescent signal.
Chain of Probable G-protein coupled receptor 32 (Homo sapiens) (O75388 whole entry, looked up): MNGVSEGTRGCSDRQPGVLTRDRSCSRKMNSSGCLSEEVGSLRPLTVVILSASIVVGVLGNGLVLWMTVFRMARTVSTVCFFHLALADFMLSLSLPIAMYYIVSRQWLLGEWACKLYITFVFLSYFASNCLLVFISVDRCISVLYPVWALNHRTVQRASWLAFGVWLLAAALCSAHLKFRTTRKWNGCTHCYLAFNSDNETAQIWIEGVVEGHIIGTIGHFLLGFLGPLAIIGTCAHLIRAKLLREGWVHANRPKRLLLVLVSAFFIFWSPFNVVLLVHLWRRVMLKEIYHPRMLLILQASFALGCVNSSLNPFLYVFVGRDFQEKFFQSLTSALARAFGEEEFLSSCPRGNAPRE
The cells were thawed and plated in thawing media containing F-12 HAM (Invitrogen, #11765-054), 10% FBS (Invitrogen, #10082), 1x Glutamine, and 1x Pen/Strep onto the 175-mm flask for 24 hours. Then, thawing media was replaced with Growth media which contains 800microg/mL Geneticin (Invitrogen, #10131) and 300microg/mL Hygromycin B (Invitrogen, #10687) in addition to described above. For the assay, the cells were harvested at ~80% confluent stage with Cell Dissociation buffer (Gibco, #13151), and seeded at 2,500 cells/ 3microL/well in assay media (PathHunter(R) Cell Plating Reagent, DiscoverX, #93-0563R1B) using MultiDrop Combi dispenser (Thermo Scientific, Logan, UT) onto white solid bottom tissue culture-treated 1536-well plates (Greiner # 789173-F) and allowed to attach overnight at 37 degrees C, 95% humidity, 5% CO2, . Next, 23nL/well of compound solutions in DMSO were added with a Pin Tool (Kalypsis, San Diego, CA) to the assay plates. As the basal control (EC0), 23 nL/well of DMSO was used on each plate. The cells were incubated in the presence of compounds or DMSO for 90 minutes at 37 degrees C, 5% CO2. Subsequently, 1.5microL/well of PathHunter(R) Detection Reagent prepared per the manufacturer's instructions was added to the assay plates with BioRAPTR FRDtrade mark dispenser (Beckman Coulter, San Francisco, CA) and incubated for 1 hour at ambient temperature prior to the measurement of the luminescent signal on ViewLux(R) uHTS Microplate Imager (Perkin Elmer, Waltham, MA).
A general note: In qHTS, concentration-response curves come from the screen itself.
With `O=S(=O)(O)C(F)(F)C(F)(F)C(F)(F)C(F)(F)F`, the activation is 94.8% (active).

On to `CC1=C(C(=O)O)N2C(=O)[C@@H](N)[C@H]2SC1`, for which the activation was -12.7%. Then `C=CCN1CCC23c4c5ccc(O)c4O[C@H]2C(=O)CC[C@@]3(O)C1C5` (stereo not given in full), with -10.4%.

For `Cc1nnc(NC(=O)c2cccn(Cc3cccc(F)c3)c2=O)s1`, the activation is 23.9%. The same measure for `Nc1ccc([N+](=O)[O-])cc1`: -34.8%; for `c1ccc2c(c1)[I+]c1ccccc1-2`: 85.7% (active); for `CC1N=C(N)OC1c1ccccc1` (stereo not given): -12.2%. Then `NCCc1ccc(S(=O)(=O)F)cc1`, with 14.4%. For the molecule `CC[N+]1(CCOC(=O)C(O)(c2ccccc2)c2ccccc2)CCCCC1`, the activation is -7.19%. As for `CCOC(=O)c1ncn2c1[C@@H]1CCCN1C(=O)c1cc(OC)ccc1-2`, the activation is -9.3%.
